Measured values reported in the supplement of paper PMC10849652.
About 8,800 targets were measured; listed, in parts, are those with a hit and a random draw of the rest. About 0.5% of all pairs of compound and target were hits.

Experiments:
Assay in all cases: log2 fold change, soluble protein after heating vs DMSO (PISA); higher = thermal stabilisation; K562 lysate, 10 uM; active = over 0.2 and 3.5 SD of the protein, either way, in both replicates (recomputed)
vemurafenib = compound: CCCS(=O)(=O)Nc1ccc(F)c(C(=O)c2c[nH]c3ncc(-c4ccc(Cl)cc4)cc23)c1F [vemurafenib]
Outline: (§1)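 Soluble protein was defined as the supernatant remaining after 21,000xg for 90 min, following pooling of heated aliquots and adjustment to 0.5% NP-40 at 4°C. Before that, crude K562 extract at 1 mg/mL protein in PBS pH 7.4 with 1 mM MgCl2 was treated with 10 μM compound for 30 min and heated for 3 min across 48°C-58°C. Quantification used TMTpro 16plex LC-MS/MS with channel sums equalised, and values are log-two fold changes in thermal stability relative to solvent controls from duplicates.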

[1] = compound: CCCS(=O)(=O)Nc1ccc(F)c(C(=O)c2c[nH]c3ncc(Cl)cc23)c1F
Outline: as §1

barasertib = compound: CCN(CCCOc1ccc2c(Nc3cc(CC(=O)Nc4cccc(F)c4)[nH]n3)ncnc2c1)CCOP(=O)(O)O [barasertib]
Outline: as §1

[2] = compound: CC[C@@H]1C(=O)N(C)c2cnc(Nc3ccc(C(=O)NC4CCN(C)CC4)cc3OC)nc2N1C1CCCC1
Outline: as §1

volasertib = compound: CC[C@@H]1C(=O)N(C)c2cnc(Nc3ccc(C(=O)N[C@H]4CC[C@H](N5CCN(CC6CC6)CC5)CC4)cc3OC)nc2N1C(C)C [volasertib]
Outline: as §1

[3] = compound: CCn1c(C(=O)N(C2CC2)C2CC2)cc2c3c(ncn3C)c(Nc3cc(C)n(C)n3)nc21
Outline: as §1

[4] = compound: CCn1cc(-c2ccnc3[nH]c(-c4cccc(CN(C)C)c4)cc23)c(-c2ccc(NC(=O)N(C)C)cc2)n1
Outline: as §1

[5] = compound: CN1CCC(CNc2ccc3ncc(-c4cccc(OC(F)(F)F)c4)n3n2)CC1
Outline: as §1

saracatinib = compound: CN1CCN(CCOc2cc(OC3CCOCC3)c3c(Nc4c(Cl)ccc5c4OCO5)ncnc3c2)CC1 [saracatinib]
Outline: as §1

sotrastaurin = compound: CN1CCN(c2nc(C3=C(c4c[nH]c5ccccc45)C(=O)NC3=O)c3ccccc3n2)CC1 [sotrastaurin]
Outline: as §1

Measured: log2 fold change

SLC29A2 (UniProt Q14542)
inactive: vemurafenib 0.003 | [1] 0.012 | barasertib 0.029 | [2] 0.049 | volasertib -0.041 | [3] -0.079 | [5] 0.206 | saracatinib -0.004 | sotrastaurin 0.013
active: [4] -0.729

SNRPD2 (UniProt P62316)
inactive: vemurafenib -0.008 | [1] -0.019 | barasertib 0.001 | [2] 0.058 | volasertib 0.033 | [3] 0.018 | [4] -0.083 | [5] 0.051 | saracatinib -0.021 | sotrastaurin 0.011

SLC25A44 (UniProt Q96H78)
Sequence of UniProt Q96H78 (Q96H78 whole entry, looked up): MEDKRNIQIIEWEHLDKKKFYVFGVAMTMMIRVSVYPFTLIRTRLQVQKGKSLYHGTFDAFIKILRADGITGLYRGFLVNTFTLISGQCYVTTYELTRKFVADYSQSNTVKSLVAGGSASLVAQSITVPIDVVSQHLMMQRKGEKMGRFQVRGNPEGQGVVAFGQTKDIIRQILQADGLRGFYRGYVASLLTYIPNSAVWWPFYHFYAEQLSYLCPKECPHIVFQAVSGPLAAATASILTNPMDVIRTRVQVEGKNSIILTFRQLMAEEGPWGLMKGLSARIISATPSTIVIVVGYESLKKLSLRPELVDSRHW
inactive: vemurafenib 0.014 | [1] 0.015 | barasertib 0.007 | [2] 0.002 | volasertib 0.06 | [3] 0.307 | [4] 0.021 | [5] 0.17 | saracatinib -0.041 | sotrastaurin 0.062

SMC6 (UniProt Q96SB8)
inactive: vemurafenib 0.044 | [1] 0.01 | barasertib 0.014 | [2] 0.047 | volasertib -0.031 | [3] 0.012 | [4] -0.036 | [5] 0.024 | saracatinib 0.046 | sotrastaurin 0.027

SULT1A1 (UniProt P50225)
Sequence of UniProt P50225 (P50225 whole entry, looked up): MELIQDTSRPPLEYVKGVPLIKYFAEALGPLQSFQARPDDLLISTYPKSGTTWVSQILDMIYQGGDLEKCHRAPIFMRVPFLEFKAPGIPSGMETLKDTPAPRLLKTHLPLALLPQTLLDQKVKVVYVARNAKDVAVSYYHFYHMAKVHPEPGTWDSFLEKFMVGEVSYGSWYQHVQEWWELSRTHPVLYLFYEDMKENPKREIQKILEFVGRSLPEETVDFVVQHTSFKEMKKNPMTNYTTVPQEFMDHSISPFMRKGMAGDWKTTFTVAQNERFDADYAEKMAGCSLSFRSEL
inactive: vemurafenib 0.014 | [1] 0.004 | barasertib -0.017 | [2] 0.032 | volasertib -0.046 | [3] -0.016 | [4] 0.014 | [5] -0.009 | saracatinib 0.037 | sotrastaurin -0.009

STN1 (UniProt Q9H668)
inactive: vemurafenib 0.047 | [1] -0.389 | barasertib 0.114 | [2] -0.071 | volasertib -0.068 | [3] -0.016 | [4] -0.179 | [5] 0.31 | sotrastaurin -0.025

SLC30A6 isoform 2 (UniProt Q6NXT4)
inactive: vemurafenib -0.098 | [1] 0.018 | barasertib 0.146 | [2] 0.105 | volasertib 0.001 | [3] -0.03 | [4] -0.127 | [5] 0.063 | sotrastaurin -0.004

STK26 (UniProt Q9P289)
inactive: vemurafenib 0.021 | [1] -0.008 | barasertib -0.009 | [2] -0.032 | volasertib -0.064 | [3] 0.037 | [4] -0.045 | [5] -0.048 | saracatinib -0.02 | sotrastaurin 0.006

SND1 (UniProt Q7KZF4)
Sequence of UniProt Q7KZF4 (Q7KZF4 whole entry, looked up): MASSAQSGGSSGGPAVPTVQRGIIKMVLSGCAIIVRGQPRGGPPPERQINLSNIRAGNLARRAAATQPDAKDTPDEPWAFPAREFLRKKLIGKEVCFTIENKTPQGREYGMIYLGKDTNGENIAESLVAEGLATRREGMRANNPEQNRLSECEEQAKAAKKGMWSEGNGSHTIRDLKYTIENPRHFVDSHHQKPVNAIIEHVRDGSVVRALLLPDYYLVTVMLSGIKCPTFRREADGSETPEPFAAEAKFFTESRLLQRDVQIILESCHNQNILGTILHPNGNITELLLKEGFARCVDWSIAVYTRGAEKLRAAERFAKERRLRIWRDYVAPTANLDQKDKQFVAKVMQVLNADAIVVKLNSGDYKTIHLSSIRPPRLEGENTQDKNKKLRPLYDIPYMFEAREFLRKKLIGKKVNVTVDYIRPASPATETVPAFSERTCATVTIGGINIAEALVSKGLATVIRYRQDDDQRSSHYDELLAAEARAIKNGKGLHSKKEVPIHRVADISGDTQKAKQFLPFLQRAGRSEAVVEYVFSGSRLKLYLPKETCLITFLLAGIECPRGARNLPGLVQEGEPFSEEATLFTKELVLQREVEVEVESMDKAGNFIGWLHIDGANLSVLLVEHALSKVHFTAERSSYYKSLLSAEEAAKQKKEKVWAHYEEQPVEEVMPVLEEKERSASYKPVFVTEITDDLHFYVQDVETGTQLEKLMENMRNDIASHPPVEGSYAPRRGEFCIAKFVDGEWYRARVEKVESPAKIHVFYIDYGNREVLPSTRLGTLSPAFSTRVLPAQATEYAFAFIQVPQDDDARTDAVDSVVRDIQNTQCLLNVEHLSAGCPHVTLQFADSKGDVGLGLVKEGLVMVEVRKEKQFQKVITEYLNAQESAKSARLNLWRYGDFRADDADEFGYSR
inactive: vemurafenib 0.024 | [1] 0.017 | barasertib 0.021 | [2] -0.099 | volasertib -0.084 | [3] 0.037 | [4] 0.058 | [5] -0.078 | saracatinib 0.014 | sotrastaurin 0.031

SLC25A25 isoform 3 (UniProt Q6KCM7)
Sequence of UniProt Q6KCM7 (Q6KCM7 whole entry, looked up): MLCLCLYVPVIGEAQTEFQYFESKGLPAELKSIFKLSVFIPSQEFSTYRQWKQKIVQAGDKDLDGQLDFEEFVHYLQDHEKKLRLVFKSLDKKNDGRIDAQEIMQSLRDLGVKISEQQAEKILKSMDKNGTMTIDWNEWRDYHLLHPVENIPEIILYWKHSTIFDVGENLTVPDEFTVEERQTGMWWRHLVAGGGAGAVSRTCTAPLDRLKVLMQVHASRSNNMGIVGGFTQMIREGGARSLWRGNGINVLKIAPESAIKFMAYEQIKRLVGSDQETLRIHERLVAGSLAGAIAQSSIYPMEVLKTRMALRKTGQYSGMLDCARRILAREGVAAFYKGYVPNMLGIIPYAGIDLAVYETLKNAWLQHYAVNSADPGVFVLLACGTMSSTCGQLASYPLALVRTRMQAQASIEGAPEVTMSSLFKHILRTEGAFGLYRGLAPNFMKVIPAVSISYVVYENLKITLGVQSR
inactive: vemurafenib -0.011 | [1] -0.012 | barasertib 0.004 | [2] 0.012 | volasertib 0.03 | [3] 0.007 | [4] -0.012 | [5] -0.053 | saracatinib 0.016 | sotrastaurin -0.016

TARDBP (UniProt K7EN94)
inactive: vemurafenib 0.008 | [2] -0.039

STAU1 isoform 3 (UniProt O95793)
inactive: barasertib 0.014 | [4] -0.166 | [5] -0.016 | sotrastaurin 0.092

SHC1 (UniProt P29353)
inactive: [4] -0.2 | [5] -0.114

SIX5 (UniProt Q8N196)
inactive: [1] 0.031 | barasertib -0.026 | volasertib -0.046 | [3] 0.084 | [4] 0.538 | [5] -0.132 | saracatinib -0.093 | sotrastaurin -0.009

SLCO4A1 (UniProt Q96BD0)
Sequence of UniProt Q96BD0 (Q96BD0 whole entry, looked up): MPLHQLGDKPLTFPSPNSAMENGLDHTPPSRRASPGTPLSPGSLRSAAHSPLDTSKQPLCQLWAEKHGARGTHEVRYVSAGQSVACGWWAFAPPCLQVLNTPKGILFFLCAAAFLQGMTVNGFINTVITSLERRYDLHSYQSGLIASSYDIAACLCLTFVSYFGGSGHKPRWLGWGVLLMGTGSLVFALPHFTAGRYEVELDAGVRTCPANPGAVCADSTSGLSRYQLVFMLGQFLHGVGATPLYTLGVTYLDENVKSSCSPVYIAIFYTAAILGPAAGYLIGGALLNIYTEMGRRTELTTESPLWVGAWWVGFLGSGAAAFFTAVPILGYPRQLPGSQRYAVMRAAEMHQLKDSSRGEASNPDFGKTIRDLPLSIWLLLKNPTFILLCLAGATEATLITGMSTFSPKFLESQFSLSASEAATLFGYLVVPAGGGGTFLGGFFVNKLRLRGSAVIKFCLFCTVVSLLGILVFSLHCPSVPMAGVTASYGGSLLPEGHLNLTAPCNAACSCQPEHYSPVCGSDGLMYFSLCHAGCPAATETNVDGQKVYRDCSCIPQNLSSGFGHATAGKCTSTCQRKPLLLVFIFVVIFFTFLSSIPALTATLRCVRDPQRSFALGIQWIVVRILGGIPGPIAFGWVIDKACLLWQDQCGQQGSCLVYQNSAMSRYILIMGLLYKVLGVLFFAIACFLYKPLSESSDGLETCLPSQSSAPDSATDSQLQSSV
inactive: barasertib 0.037 | [4] -0.015 | [5] 0.042

SZT2 (UniProt Q5T011)
inactive: [1] -0.032 | barasertib 0.313 | [2] 0.293 | volasertib -0.095 | [3] 0.006 | [4] 0.035 | [5] 0.094 | saracatinib -0.073

STK26 isoform 3 (UniProt Q9P289)
inactive: [2] 0.189 | saracatinib -0.046 | sotrastaurin -0.119

SLU7 (UniProt O95391)
inactive: vemurafenib -0.043 | barasertib -0.07 | [2] 0.062 | [3] -0.004 | [4] -0.188 | [5] 0.166 | saracatinib 0.093 | sotrastaurin -0.027

SLC12A6 isoform 2 (UniProt Q9UHW9)
inactive: [1] 0.009 | [2] 0.053 | volasertib -0.178 | [3] -0.021 | saracatinib 0.042 | sotrastaurin 0.057

STAR (UniProt P49675)
inactive: vemurafenib 0.02 | [2] 0.074 | [3] 0.008 | [4] 0.043 | [5] -0.03 | saracatinib 0.006 | sotrastaurin 0.061

SKP2 (UniProt Q13309)
inactive: vemurafenib 0.417 | [1] 0.093 | [2] 0.193 | volasertib 0.05 | [3] 0.025 | [4] 0.121 | [5] -0.008 | saracatinib -0.011 | sotrastaurin 0.032

SNAP23 isoform 2 (UniProt O00161)
inactive: vemurafenib 0.172 | [1] 0.09 | [2] 0.052 | volasertib 0.003 | [3] -0.029 | [4] 0.123 | [5] -0.061

SLC40A1 (UniProt Q9NP59)
active: [4] -0.491
inactive: vemurafenib 0.01 | [1] -0.037 | [2] 0.123 | volasertib 0.037 | [3] -0.106 | [5] 0.067 | saracatinib 0 | sotrastaurin 0.026

TAF11 (UniProt Q15544)
Sequence of UniProt Q15544 (Q15544 whole entry, looked up): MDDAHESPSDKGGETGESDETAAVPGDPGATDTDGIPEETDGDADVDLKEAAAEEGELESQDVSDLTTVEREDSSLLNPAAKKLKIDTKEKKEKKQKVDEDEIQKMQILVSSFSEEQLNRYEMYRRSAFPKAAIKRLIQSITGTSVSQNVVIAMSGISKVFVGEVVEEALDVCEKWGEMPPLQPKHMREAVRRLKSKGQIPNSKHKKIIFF
inactive: vemurafenib -0.055 | [1] 0.166 | [2] 0.14 | volasertib 0.037 | [3] 0.086 | [4] -0.028 | [5] 0.086 | saracatinib -0.021 | sotrastaurin 0.026

SLC39A13 (UniProt Q96H72)
inactive: [3] 0.035

SNRPD2 (UniProt K7EJB5)
inactive: vemurafenib 0.061 | [1] -0.029 | [2] -0.085 | volasertib 0.026 | [3] 0.112 | saracatinib -0.049 | sotrastaurin 0.112

SRC isoform 2 (UniProt P12931)
Sequence of UniProt P12931 (P12931 whole entry, looked up): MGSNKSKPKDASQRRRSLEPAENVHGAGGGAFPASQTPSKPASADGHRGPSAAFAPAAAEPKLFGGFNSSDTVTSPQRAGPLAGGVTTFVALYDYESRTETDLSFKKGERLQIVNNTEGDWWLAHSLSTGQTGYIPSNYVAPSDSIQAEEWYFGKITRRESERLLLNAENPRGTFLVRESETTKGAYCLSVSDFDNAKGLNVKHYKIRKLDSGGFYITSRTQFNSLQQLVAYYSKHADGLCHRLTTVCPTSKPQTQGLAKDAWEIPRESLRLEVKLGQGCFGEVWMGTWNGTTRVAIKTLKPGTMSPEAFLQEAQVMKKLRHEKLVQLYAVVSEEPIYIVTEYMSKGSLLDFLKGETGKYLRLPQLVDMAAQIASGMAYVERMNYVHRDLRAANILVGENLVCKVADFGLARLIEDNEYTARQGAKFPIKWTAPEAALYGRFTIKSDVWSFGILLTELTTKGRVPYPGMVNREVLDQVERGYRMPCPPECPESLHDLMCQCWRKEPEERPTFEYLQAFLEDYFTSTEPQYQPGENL
inactive: [1] 0.166 | barasertib 0.133 | [2] 0.045 | volasertib -0.039 | [3] -0.024 | [4] 0.184 | [5] -0.121

STK38L (UniProt Q9Y2H1)
inactive: [2] -0.105 | [3] -0.047 | saracatinib -0.058 | sotrastaurin -0.01

SMARCA4 isoform 4 (UniProt P51532)
inactive: [1] -0.047 | [2] 0.049 | volasertib 0.043 | [3] -0.192 | [4] -0.086 | [5] 0.057 | saracatinib 0.119 | sotrastaurin 0.325

SPAG1 (UniProt Q07617)
inactive: vemurafenib 0.041 | [1] 0.028 | barasertib 0.018 | volasertib -0.137 | [3] 0.083 | sotrastaurin -0.02

SMC4 (UniProt C9JJ64)
inactive: barasertib 0.152

SMPD2 (UniProt O60906)
inactive: [1] 0.179 | [2] 0.051 | volasertib 0.032 | [3] -0.017 | [4] -0.003 | [5] -0.104 | saracatinib 0.018

SHB (UniProt Q15464)
Sequence of UniProt Q15464 (Q15464 whole entry, looked up): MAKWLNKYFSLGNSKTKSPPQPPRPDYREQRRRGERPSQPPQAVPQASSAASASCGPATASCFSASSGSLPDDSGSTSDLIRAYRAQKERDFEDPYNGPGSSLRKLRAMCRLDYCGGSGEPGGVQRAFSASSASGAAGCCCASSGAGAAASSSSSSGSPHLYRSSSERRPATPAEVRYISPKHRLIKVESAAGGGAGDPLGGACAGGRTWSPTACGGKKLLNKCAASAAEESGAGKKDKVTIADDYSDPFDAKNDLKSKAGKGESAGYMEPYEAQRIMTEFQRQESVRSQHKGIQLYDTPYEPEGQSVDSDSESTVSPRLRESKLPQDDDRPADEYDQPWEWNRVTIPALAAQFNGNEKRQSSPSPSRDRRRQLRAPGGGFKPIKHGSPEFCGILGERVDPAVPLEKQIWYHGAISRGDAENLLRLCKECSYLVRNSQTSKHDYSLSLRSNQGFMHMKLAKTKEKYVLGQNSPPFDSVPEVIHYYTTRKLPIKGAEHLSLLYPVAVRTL
inactive: [1] -0.049 | volasertib 0.072 | [3] 0.113 | [4] -0.125 | [5] -0.162 | saracatinib 0.003 | sotrastaurin -0.003

SLC35A3 isoform 2 (UniProt Q9Y2D2)
inactive: vemurafenib -0.024 | [1] -0.031 | [2] 0.056 | volasertib 0.005 | [3] -0.374 | [5] 0.336 | sotrastaurin -0.026
active: [4] -1.1

SMIM1 (UniProt B2RUZ4)
Sequence of UniProt B2RUZ4 (B2RUZ4 whole entry, looked up): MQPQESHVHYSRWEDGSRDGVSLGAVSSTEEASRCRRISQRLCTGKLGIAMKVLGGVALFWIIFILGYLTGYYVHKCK
inactive: [1] 0.013 | barasertib 0.002 | [2] -0.108 | volasertib 0.026 | [3] -0.096 | [4] -0.036 | [5] -0.222 | sotrastaurin 0.088

STK3 isoform 2 (UniProt Q13188)
Sequence of UniProt Q13188 (Q13188 whole entry, looked up): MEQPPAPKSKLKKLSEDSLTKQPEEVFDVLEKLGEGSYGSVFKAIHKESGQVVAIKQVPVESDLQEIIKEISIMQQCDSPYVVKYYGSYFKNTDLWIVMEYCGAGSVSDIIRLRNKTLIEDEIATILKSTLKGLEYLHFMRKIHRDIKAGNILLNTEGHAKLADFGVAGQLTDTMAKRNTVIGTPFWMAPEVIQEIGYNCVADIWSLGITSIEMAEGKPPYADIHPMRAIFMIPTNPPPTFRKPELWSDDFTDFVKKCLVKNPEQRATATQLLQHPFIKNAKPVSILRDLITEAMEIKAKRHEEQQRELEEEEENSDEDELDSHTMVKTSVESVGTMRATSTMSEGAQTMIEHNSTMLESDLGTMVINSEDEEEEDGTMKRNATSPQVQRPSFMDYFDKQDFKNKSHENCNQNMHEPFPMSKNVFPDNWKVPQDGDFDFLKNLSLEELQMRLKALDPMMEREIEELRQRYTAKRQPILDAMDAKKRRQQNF
inactive: vemurafenib 0.046 | [1] 0.04 | barasertib 0.032 | volasertib -0.047 | [3] -0.012 | [4] -0.017 | [5] 0.216 | saracatinib -0.01 | sotrastaurin 0.142

SYK (UniProt P43405)
active: [4] -0.644
inactive: vemurafenib 0.184 | [1] 0.065 | barasertib 0.092 | volasertib 0.027 | [3] -0.123 | [5] -0.001 | saracatinib -0.041 | sotrastaurin 0.068

SIN3B (UniProt O75182)
inactive: vemurafenib -0.042 | [2] -0.092 | [4] -0.061 | [5] 0.267 | sotrastaurin -0.099

SLC41A1 (UniProt Q8IVJ1)
inactive: [1] 0.021 | [2] 0.085 | volasertib -0.084 | [3] 0.035 | [4] 0.083 | [5] 0.06 | sotrastaurin 0.082

STK17A (UniProt Q9UEE5)
inactive: [4] 0.164 | [5] -0.109

STK17B (UniProt O94768)
Sequence of UniProt O94768 (O94768 whole entry, looked up): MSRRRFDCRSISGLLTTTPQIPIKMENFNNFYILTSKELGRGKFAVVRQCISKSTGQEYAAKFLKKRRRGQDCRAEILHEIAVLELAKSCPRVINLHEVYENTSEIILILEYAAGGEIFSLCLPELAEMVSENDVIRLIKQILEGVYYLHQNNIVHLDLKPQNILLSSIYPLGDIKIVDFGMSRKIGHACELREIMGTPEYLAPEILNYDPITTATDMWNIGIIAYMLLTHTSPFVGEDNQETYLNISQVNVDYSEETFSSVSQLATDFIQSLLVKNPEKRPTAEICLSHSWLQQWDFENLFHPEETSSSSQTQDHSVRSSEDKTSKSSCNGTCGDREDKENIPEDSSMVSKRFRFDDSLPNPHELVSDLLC
inactive: [3] -0.451 | saracatinib -0.002 | sotrastaurin 0.057

SLC25A36 (UniProt Q96CQ1)
inactive: vemurafenib -0.272 | [1] 0.007 | [2] 0.113 | volasertib -0.045 | [3] 0.039 | [4] -0.016 | [5] 0.035 | saracatinib -0.001 | sotrastaurin -0.055

SNAPC2 (UniProt Q13487)
inactive: barasertib -0.211 | [3] 0.04 | [4] 0.039 | [5] 0.048 | saracatinib 0.038 | sotrastaurin 0.154
